About 83,000 compounds went through this panel and 20% of them were active in at least one assay; those are over-represented in the sample as a whole.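 48-hour exposure, single concentration, 96-well plates; percent growth endpoint where 0 means no net growth. Active: below 10.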 The source made the active and inactive calls.
Experiments:
Assay in all cases: NCI-60 one-dose screen, 48 h (100 = growth as untreated, 0 = no growth, -100 = all killed)
Details in all cases: 10 µM unless noted
NCI-H23 lung = tested on: NCI-H23 lung
NCI-H226 lung = tested on: NCI-H226 lung
NCI-H322M lung = tested on: NCI-H322M lung
HOP-62 NSCLC = tested on: HOP-62 NSCLC
NCI-H460 lung = tested on: NCI-H460 lung
HOP-92 NSCLC = tested on: HOP-92 NSCLC
NCI-H522 lung = tested on: NCI-H522 lung
A549/ATCC NSCLC = tested on: A549/ATCC NSCLC
786-0 renal = tested on: 786-0 renal
COLO 205 colon = tested on: COLO 205 colon

Measured: growth

Cc1ccc2oc(=O)cc(-c3nc4ccc([N+](=O)[O-])cc4[nH]3)c2c1
inactive: NCI-H23 lung 43.9% | NCI-H226 lung 66.6% | NCI-H322M lung 80.5% | HOP-62 NSCLC 72% | NCI-H460 lung 47.1% | HOP-92 NSCLC 52.7% | NCI-H522 lung 36% | A549/ATCC NSCLC 35.2% | 786-0 renal 40.6% | COLO 205 colon 67.8%

COCCn1c(Nc2ccc(C(=O)NO)cc2)nc2ccccc21
inactive: NCI-H23 lung 72.8% | NCI-H226 lung 89.6% | NCI-H322M lung 76.5% | HOP-62 NSCLC 74.8% | NCI-H460 lung 56.7% | HOP-92 NSCLC 27.7% | NCI-H522 lung 30.9% | A549/ATCC NSCLC 69.2% | 786-0 renal 84.4% | COLO 205 colon 50.7%

CCC(=O)NC(O)C(Cl)(Cl)C(C)Cl (stereo not given)
inactive: NCI-H23 lung 96.3% | NCI-H226 lung 95.7% | NCI-H322M lung 99.6% | HOP-62 NSCLC 102% | NCI-H460 lung 109% | HOP-92 NSCLC 88.1% | NCI-H522 lung 102% | A549/ATCC NSCLC 97.5% | 786-0 renal 101% | COLO 205 colon 114%

O=C1C=CC(=O)N1CO
inactive: NCI-H23 lung 124% | NCI-H226 lung 113% | NCI-H322M lung 117% | HOP-62 NSCLC 115% | NCI-H460 lung 123% | HOP-92 NSCLC 120% | NCI-H522 lung 103% | A549/ATCC NSCLC 109% | 786-0 renal 113% | COLO 205 colon 149%

Cc1cc(C)c2c(NC(=O)Nc3ccc(Cl)c(Cl)c3)n[nH]c2n1
inactive: NCI-H23 lung 101% | NCI-H226 lung 108% | NCI-H322M lung 91.3% | HOP-62 NSCLC 105% | NCI-H460 lung 106% | HOP-92 NSCLC 117% | NCI-H522 lung 92.6% | A549/ATCC NSCLC 101% | COLO 205 colon 106%

CC[C@H](Nc1nc(C)nc(N)c1C#N)c1nc2cccc(NCc3ccc(C(=O)NO)cc3)c2c(=O)n1-c1ccccc1
active: NCI-H23 lung -17.5% | NCI-H226 lung -3.97% | NCI-H460 lung 2.36% | HOP-92 NSCLC -1.54% | NCI-H522 lung -36.4% | A549/ATCC NSCLC -31% | 786-0 renal 5.71% | COLO 205 colon 0.926%
inactive: NCI-H322M lung 24.5% | HOP-62 NSCLC 10.1%

Cc1ccc(CSCc2ccc(C(=O)NC3CC3)o2)cc1
inactive: NCI-H23 lung 82% | NCI-H226 lung 105% | NCI-H322M lung 80.8% | HOP-62 NSCLC 109% | NCI-H460 lung 52.2% | HOP-92 NSCLC 75.2% | NCI-H522 lung 43.5% | A549/ATCC NSCLC 45.3% | 786-0 renal 91.6% | COLO 205 colon 63.7%

COc1ccc(/C=c2\c(=O)n(-c3ccccc3)c3nn4c(=O)c(=O)[nH]nc4n23)cc1
inactive: NCI-H23 lung 99.9% | NCI-H226 lung 92.8% | NCI-H322M lung 113% | HOP-62 NSCLC 102% | NCI-H460 lung 106% | HOP-92 NSCLC 100% | NCI-H522 lung 100% | A549/ATCC NSCLC 110% | 786-0 renal 108% | COLO 205 colon 119%

O=C1OCC2=C1C(c1cccc(Br)c1)c1cc3c(cc1N2CCO)OCCO3 (stereo not given)
active: NCI-H226 lung -4.52% | NCI-H460 lung 0.468% | NCI-H522 lung -11.5% | COLO 205 colon -24.5%
inactive: NCI-H23 lung 27.5% | NCI-H322M lung 35% | HOP-62 NSCLC 28.7% | HOP-92 NSCLC 25.2% | A549/ATCC NSCLC 13.5% | 786-0 renal 21.8%

C/C(CC(=O)NNc1ccc([N+](=O)[O-])cc1)=N\Nc1ccc([N+](=O)[O-])cc1
inactive: NCI-H23 lung 87.5% | NCI-H226 lung 96.2% | NCI-H322M lung 71.7% | HOP-62 NSCLC 83% | NCI-H460 lung 27.9% | HOP-92 NSCLC 90.5% | NCI-H522 lung 60.8% | A549/ATCC NSCLC 56.1% | 786-0 renal 55.3% | COLO 205 colon 48.8%

C#CCNC(=S)N/N=C(\C)c1ccccn1
active: NCI-H226 lung 5% | NCI-H322M lung -4.06% | NCI-H460 lung 4% | 786-0 renal 4.03%
inactive: NCI-H23 lung 20.1% | HOP-62 NSCLC 26.5% | HOP-92 NSCLC 52.4% | NCI-H522 lung 43.9% | A549/ATCC NSCLC 23.9% | COLO 205 colon 19.6%

O=c1cc(-c2ccc3c(c2)OCCO3)oc2cc(Cl)ccc12
active: NCI-H226 lung -12.9% | NCI-H322M lung -6.58% | HOP-62 NSCLC 1.84% | NCI-H460 lung -57.9% | HOP-92 NSCLC -8.2% | NCI-H522 lung -12.7% | 786-0 renal -42.8%
inactive: NCI-H23 lung 61% | A549/ATCC NSCLC 11.2% | COLO 205 colon 40.7%

COS(=O)(=O)CCN(CCOS(C)(=O)=O)S(C)(=O)=O
inactive: NCI-H23 lung 105% | NCI-H226 lung 100% | NCI-H322M lung 108% | HOP-62 NSCLC 109% | NCI-H460 lung 101% | HOP-92 NSCLC 89.1% | NCI-H522 lung 78.2% | A549/ATCC NSCLC 90.1% | 786-0 renal 97.9% | COLO 205 colon 117%

CCCN(CCC)CC(O)COc1ccccc1C(=O)Nc1ccccc1 (stereo not given)
inactive: NCI-H23 lung 90.9% | NCI-H226 lung 78.9% | NCI-H322M lung 119% | HOP-62 NSCLC 66.5% | NCI-H460 lung 97.6% | HOP-92 NSCLC 84.2% | NCI-H522 lung 55.8% | A549/ATCC NSCLC 40.4% | 786-0 renal 88% | COLO 205 colon 46.1%

Cc1cccc(C(=O)O)n1
inactive: NCI-H23 lung 123% | NCI-H226 lung 93.9% | NCI-H322M lung 108% | HOP-62 NSCLC 106% | NCI-H460 lung 105% | NCI-H522 lung 90.8% | 786-0 renal 112% | COLO 205 colon 114%
active: HOP-92 NSCLC 6.89%

CCN(CC)c1ccc(C(=N)c2ccc(N(C)C)cc2)cc1
inactive: NCI-H226 lung 16.4% | NCI-H322M lung 60.6%
active: NCI-H23 lung -23.3% | HOP-62 NSCLC 7.49% | NCI-H460 lung 0.221% | HOP-92 NSCLC -21% | NCI-H522 lung -13.5% | 786-0 renal 7.03% | COLO 205 colon -54.5%

COC1CC(N)C2OC(c3ccccc3)OCC2O1 (stereo not given)
inactive: NCI-H23 lung 103% | NCI-H226 lung 104% | NCI-H322M lung 107% | HOP-62 NSCLC 114% | NCI-H460 lung 103% | HOP-92 NSCLC 136% | NCI-H522 lung 98.7% | 786-0 renal 103% | COLO 205 colon 113%

O=Cc1ccc2nc(C(Cl)(Cl)Cl)ccc2c1
inactive: NCI-H23 lung 92.4% | NCI-H226 lung 97% | NCI-H322M lung 91.9% | HOP-62 NSCLC 104% | NCI-H460 lung 94.7% | HOP-92 NSCLC 91.8% | NCI-H522 lung 94.4% | 786-0 renal 99% | COLO 205 colon 115%

Cc1ccc(/C=C/C(=N/N=C(N)N)c2ccccc2)cc1
inactive: NCI-H23 lung 31.3% | NCI-H226 lung 59.5% | NCI-H322M lung 41.1% | HOP-62 NSCLC 25.8% | HOP-92 NSCLC 13.9% | 786-0 renal 32.8%
active: NCI-H460 lung 8.15% | NCI-H522 lung 9.07% | COLO 205 colon -16.4%

COc1ccc(-c2oc(=O)ccc2-c2cc(OC)c(OC)c(OC)c2)cc1F
inactive: NCI-H23 lung 81.4% | NCI-H226 lung 82.9% | NCI-H322M lung 95.4% | HOP-62 NSCLC 67.3% | NCI-H460 lung 56.3% | HOP-92 NSCLC 62.6% | NCI-H522 lung 50.8% | 786-0 renal 75.2% | COLO 205 colon 57.5%

CC(=O)OC1Oc2cc(C)c(C)cc2-c2oc(=O)c(-c3ccc(F)cc3)cc21 (stereo not given)
inactive: NCI-H23 lung 65.2% | NCI-H226 lung 102% | NCI-H322M lung 113% | HOP-62 NSCLC 77.8% | NCI-H460 lung 38% | HOP-92 NSCLC 80% | NCI-H522 lung 14.7% | 786-0 renal 56.3% | COLO 205 colon 79.2%

O=C1C2=C(C(=O)c3c(O)ccc(O)c31)N(c1ccc(N3CCOCC3)nc1)Cc1ccccc1O2
active: NCI-H23 lung -33.8% | NCI-H226 lung 0% | NCI-H322M lung -14.6% | HOP-62 NSCLC -13% | NCI-H460 lung -32.6% | HOP-92 NSCLC -66.1% | NCI-H522 lung -47.3% | 786-0 renal -83.7% | COLO 205 colon -67.5%

COC1=CC(c2ccc[nH]2)=N/C1=C\c1[nH]c(C)c(C(=O)CCCCCCCCC(=O)O[C@H]2CC[C@H]3C4CCc5cc(O)ccc5C4CC[C@]23C)c1C (stereo not given in full)
inactive: NCI-H23 lung 40.3% | NCI-H226 lung 24.9% | NCI-H322M lung 51.5% | HOP-62 NSCLC 50.7% | NCI-H460 lung 14.9% | NCI-H522 lung 15% | 786-0 renal 19.9% | COLO 205 colon 18.5%
active: HOP-92 NSCLC -14.6%

O=C(OCc1ccc2c(Br)cc(Br)c(O)c2n1)c1cc2ccccc2[nH]1
active: NCI-H23 lung -27.4% | NCI-H226 lung -66.5% | NCI-H460 lung -38.7% | HOP-92 NSCLC -66.4% | NCI-H522 lung -74.2% | 786-0 renal -78.2% | COLO 205 colon -74%
inactive: NCI-H322M lung 51.6% | HOP-62 NSCLC 13.7%

CCCCCCCCCC1=NC(C)(C)CN1C(C)(C)CO
inactive: NCI-H23 lung 89.1% | NCI-H226 lung 105% | NCI-H322M lung 89.4% | HOP-62 NSCLC 100% | NCI-H460 lung 105% | HOP-92 NSCLC 91% | NCI-H522 lung 80.9% | 786-0 renal 100% | COLO 205 colon 184%

NC(=O)c1noc(C(=O)c2ccccc2)c1N
inactive: NCI-H23 lung 101% | NCI-H226 lung 89.8% | NCI-H322M lung 104% | HOP-62 NSCLC 114% | NCI-H460 lung 102% | HOP-92 NSCLC 107% | NCI-H522 lung 80.4% | 786-0 renal 97.9% | COLO 205 colon 111%

O=S(=O)(NCC[C@@H]1C[C@H]1c1ccc2ccccc2c1)c1ccc(C(F)(F)F)cc1
inactive: NCI-H23 lung 84.9% | NCI-H226 lung 86.1% | NCI-H322M lung 100% | HOP-62 NSCLC 105% | NCI-H460 lung 96.1% | HOP-92 NSCLC 91.4% | NCI-H522 lung 83.8% | 786-0 renal 96.3% | COLO 205 colon 105%

C=CCn1c(C)nc2cc(Nc3nc(N4CCCC4)nc4nc[nH]c34)ccc21
active: NCI-H460 lung 0.371% | HOP-92 NSCLC -39.5% | 786-0 renal -76.1%
inactive: NCI-H23 lung 52.4% | NCI-H226 lung 58.9% | NCI-H322M lung 50.9% | HOP-62 NSCLC 50.6% | NCI-H522 lung 56.3% | COLO 205 colon 73.4%

— PubChem BioAssay (NCI)
